# Test results: PubChem BioAssay AID1159580 (chemical genetic matrix, 2015)
# About 2,000 (36%) of roughly 5,500 compounds were called active. Not shown: some 18% with an inconclusive outcome. Some of the results follow. A number with no mark means an inactive call. Rule as the data show it: active = normalized growth mostly below about 0.91 (no sharp cut-off); inconclusive = no clear call, values can overlap the other calls; inactive = mostly above about 0.92.
# Assay: chemical genetic growth profiling, strain panel (AID 1159580);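 also: tested at 20 µM; growth read once vehicle control cultures reached saturation at 30 °C; 1 = growth at the plate median or of vehicle wells; lower values mean less growth of the strain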
# Details: S. cerevisiae deletion strains, growth OD
structure (smiles),measurement,setting,value
N#Cc1nccnc1Sc1ccc(Cl)cc1,normalized growth,"locus YAL013W, strain DEP1, active compounds read low",0.946
same,normalized growth,"locus YBR229C, strain ROT2, active compounds read low",0.936
same,normalized growth,"locus YDL101C, strain DUN1, active compounds read low",0.948
same,normalized growth,"locus YDR150W, strain NUM1, active compounds read low",1.03
same,normalized growth,"locus YEL061C, strain CIN8, active compounds read low",0.914
same,normalized growth,"locus YGR078C, strain PAC10, active compounds read low",0.962
same,normalized growth,"locus YHR030C, strain SLT2, active compounds read low",0.537 (active)
same,normalized growth,"locus YHR087W, strain rtc3, active compounds read low",0.978
same,normalized growth,"locus YJL187C, strain SWE1, active compounds read low",0.949
same,normalized growth,"locus YJR043C, strain POL32, active compounds read low",0.993
same,normalized growth,"locus YJR075W, strain HOC1, active compounds read low",0.986
same,normalized growth,"locus YKL190W, strain CNB1, active compounds read low",0.932
same,normalized growth,"locus YLR039C, strain RIC1, active compounds read low",0.698 (active)
same,normalized growth,"locus YLR058C, strain SHM2 (second series), active compounds read low",0.929 (active)
same,normalized growth,"locus YLR085C, strain ARP6, active compounds read low",0.686 (active)
same,normalized growth,"locus YLR262C, strain YPT6, active compounds read low",0.729 (active)
same,normalized growth,"locus YML094W, strain GIM5, active compounds read low",0.905
same,normalized growth,"locus YMR219W, strain ESC1, active compounds read low",0.93 (active)
same,normalized growth,"locus YMR263W, strain SAP30, active compounds read low",0.963
same,normalized growth,"locus YNL128W, strain TEP1, active compounds read low",0.945
same,normalized growth,"locus YNL153C, strain GIM3, active compounds read low",0.988
same,normalized growth,"locus YNL298W, strain CLA4 (second series), active compounds read low",0.868
same,normalized growth,"locus YNL322C, strain KRE1, active compounds read low",0.925 (active)
same,normalized growth,"locus YNR030W, strain Alg12, active compounds read low",0.927
same,normalized growth,"locus YPL055C, strain LGE1, active compounds read low",1.01
same,normalized growth,"locus YPL241C, strain CIN2, active compounds read low",0.941
same,normalized growth,"locus YPR135W, strain CTF4, active compounds read low",0.556 (active)
